Experimental data as given in PubChem BioAssay (NCATS).
Records with an inconclusive call do not appear. Calls of active or inactive are those of the source. Calls follow the shape of the dose curve; as a rule, active = well fitted curve in the direction sought with a large enough effect; inconclusive = small, poorly fitted or top-dose-only effect, or another doubt; inactive = no such curve, though single readings can be large; an effect the other way counts as inactive or inconclusive. Where a SMILES comes first, the peptide text is derived from it. [ ]: non-standard residue; d: D form. The star is where a group is joined. ξ: configuration not given here. ξTyr(βOH) = NC(C(=O)O)C(O)c1ccc(O)cc1; Hexanoyl = CCCCCC(=O)*

What was measured:
[1] = system: HACAT; assay: qHTS assay to identify novel small-molecules to repurpose for Merkel cell carcinoma treatment (AID 1296009); details: MCC and control cell lines, CellTiter-Glo viability, 72 h; at 44.8 µM (top of the series) unless noted; also: nearly all actives have a fitted effect of over 60% in size
Procedure, shortened: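 After compound transfer in DMSO, plates were kept 72 hr at 37 degree celsius. Luminescent ATP signal from CellTiter-Glo served as viability measure, normalized against DMSO and no-cell controls.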

[2] = system: C33A; assay: Primary qHTS to identify gynecologic anti-cancer compounds using libraries of approved drugs and bioactive compounds (AID 1345084); details: Gynecologic cancer cell panel viability, ATPlite luminescence, 48 h; series mostly up to 57.5 µM; also: % is scaled to controls: 0 for no effect and ±100 for the full control effect; nearly all actives have a fitted effect of over 55% in size
Procedure, shortened: (§1)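 Cells, 1,000 per well, were allowed to settle for 16 h at 37 C before compound addition. Five concentrations were tested for 48 h, and viability was read by ATPlite luminescence after 15 min at room temperature.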

[3] = system: CAOV3; assay: as above; details: Gynecologic cancer cell panel viability, ATPlite luminescence, 48 h; series mostly up to 57.5 µM
Procedure, shortened: as §1

[4] = system: CASKI; assay: as above; details: Gynecologic cancer cell panel viability, ATPlite luminescence, 48 h; series mostly up to 57.5 µM
Procedure, shortened: as §1

[5] = system: Es-2; assay: as above; details: Gynecologic cancer cell panel viability, ATPlite luminescence, 48 h; series mostly up to 57.5 µM
Procedure, shortened: as §1

[6] = system: HeLa; assay: as above; details: Gynecologic cancer cell panel viability, ATPlite luminescence, 48 h; series mostly up to 57.5 µM
Procedure, shortened: as §1

[7] = system: Hek293T; assay: as above; details: Gynecologic cancer cell panel viability, ATPlite luminescence, 48 h, control line for the selectivity index; series mostly up to 57.5 µM
Procedure, shortened: as §1

[8] = system: JEG-3; assay: as above; details: Gynecologic cancer cell panel viability, ATPlite luminescence, 48 h; series mostly up to 57.5 µM
Procedure, shortened: as §1

[9] = system: OV90; assay: as above; details: Gynecologic cancer cell panel viability, ATPlite luminescence, 48 h; series mostly up to 57.5 µM
Procedure, shortened: as §1

[10] = system: PA-1; assay: as above; details: Gynecologic cancer cell panel viability, ATPlite luminescence, 48 h; series mostly up to 57.5 µM
Procedure, shortened: as §1

[11] = system: Tov-21-G; assay: as above; details: Gynecologic cancer cell panel viability, ATPlite luminescence, 48 h; series mostly up to 57.5 µM
Procedure, shortened: as §1

[12] = system: Tov112D; assay: as above; details: Gynecologic cancer cell panel viability, ATPlite luminescence, 48 h; series mostly up to 57.5 µM
Procedure, shortened: as §1

[13] = system: SKOV3; assay: as above; details: Gynecologic cancer cell panel viability, ATPlite luminescence, 48 h; series mostly up to 57.5 µM
Procedure, shortened: as §1

Cc1nc2ccccc2c(-c2ccc3c4c(ccnc24)CCO3)c1[C@H](OC(C)(C)C)C(=O)O
inactive: outcome [1] | Potency [2] | Potency [3] | outcome [4] | Potency [5] | Potency [6] | Potency [7] | Potency [8] | Potency [9] | Potency [10] | Potency [11] | Potency [12]

COc1cc(O)c2c(c1)C1(OC2=O)C(C)=CC(=O)C1O (stereo unspecified)
inactive: outcome [1] | Potency [2] | Potency [3] | outcome [4] | Potency [5] | Potency [6] | Potency [7] | Potency [8] | Potency [9] | Potency [10] | Potency [11] | Potency [12]

CC(C)C1NC(=O)CNC(=O)C2CCCN2C(=O)C(Cc2c[nH]c3ccccc23)NC(=O)CNC(=O)C(C(O)c2ccc(O)cc2)NC(=O)CNC1=O (stereo unspecified) (cyclo(G[ξTyr(βOH)]GWPGV); configuration not given here)
inactive: outcome [1] inactive [at 17.4 µM] | Potency [2] | Potency [3] | outcome [4] | Potency [5] | Potency [6] | Potency [7] | Potency [8] | Potency [9] | Potency [10] | Potency [11] | Potency [12]

COc1c2c(c(C)c3c1C(=O)OC3)OC1(C)CC(O)C34OC(OC)(CC(O)C3(C)C1C2)OC4(C)C (stereo unspecified)
inactive: outcome [1] inactive [at 17.4 µM] | Potency [2] | Potency [3] | outcome [4] | Potency [5] | Potency [6] | Potency [7] | Potency [8] | Potency [9] | Potency [10] | Potency [11] | Potency [12]

CC1=C2C[C@@]3(C)C(CCC[C@@H]3C)C(O)C2(O)OC1=O (stereo partly specified)
inactive: outcome [1] | Potency [2] | Potency [3] | outcome [4] | Potency [5] | Potency [6] | Potency [7] | Potency [8] | Potency [9] | Potency [10] | Potency [11] | Potency [12]

CC1(C)COC(=O)[C@@H]1O[C@@H]1O[C@H](CO)[C@@H](O)[C@H](O)[C@H]1O
inactive: outcome [1] | Potency [2] | Potency [3] | outcome [4] | Potency [5] | Potency [6] | Potency [7] | Potency [8] | Potency [9] | Potency [10] | Potency [13] | Potency [11] | Potency [12]

C/C=C/C=C/C=C/C(=O)OC1C=C2C(O)OC(=O)[C@]2(O)[C@@]2(C)CCCC(C)(C)[C@H]12 (stereo partly specified)
inactive: outcome [1] inactive [at 17.4 µM] | Potency [2] | Potency [3] | outcome [4] | Potency [5] | Potency [6] | Potency [7] | Potency [8] | Potency [9] | Potency [10] | Potency [11] | Potency [12]

NC(=O)c1ccc(F)c2c1C[C@@H](N(C1CCC1)C1CCC1)CO2
inactive: outcome [1] | Potency [2] | Potency [3] | outcome [4] | Potency [5] | Potency [6] | Potency [7] | Potency [8] | Potency [9] | Potency [10] | Potency [11] | Potency [12]

CCCCCC(=O)N1CCC[C@H]1C(=O)N[C@@H](Cc1ccc(O)cc1)C(=O)OC (Hexanoyl-Pro-Tyr-OMe)
inactive: outcome [1] | Potency [2] | Potency [3] | outcome [4] | Potency [5] | Potency [6] | Potency [7] | Potency [8] | Potency [9] | Potency [10] | Potency [11] | Potency [12]

COC(=O)[C@@H](NC(=O)[C@H](CC(C)C)NC(=O)N(Cc1ccccc1)C[C@@H](O)[C@H](Cc1ccccc1)NC(=O)OC(C)(C)C)C(C)C
inactive: outcome [1] inactive [at 9.27 µM] | activity change, negative = cytotoxicity [2] 9.01% [at 11.6 µM] | activity change, negative = cytotoxicity [3] -0.568% [at 11.6 µM] | activity change, negative = cytotoxicity [4] 1.08% [at 11.6 µM] | activity change, negative = cytotoxicity [5] 0.55% [at 11.6 µM] | activity change, negative = cytotoxicity [6] 4.24% [at 11.6 µM] | activity change, negative = cytotoxicity [7] -2.96% [at 11.6 µM] | activity change, negative = cytotoxicity [8] -2.99% [at 11.6 µM] | activity change, negative = cytotoxicity [9] -5.58% [at 11.6 µM] | activity change, negative = cytotoxicity [10] 4.66% [at 11.6 µM] | activity change, negative = cytotoxicity [13] 21.9% [at 11.6 µM] | activity change, negative = cytotoxicity [11] -1.16% [at 11.6 µM] | activity change, negative = cytotoxicity [12] 11% [at 11.6 µM]

C[C@@H]1CC[C@]2(C(=O)O[C@@H]3O[C@H](CO[C@@H]4O[C@H](CO)[C@@H](O)[C@H](O)[C@H]4O)[C@@H](O)[C@H](O)[C@H]3O)CC[C@]3(C)C(=CCC4[C@@]5(C)CC[C@H](O)[C@](C)(C(=O)O)C5CC[C@]43C)[C@@H]2[C@]1(C)O (stereo partly specified)
inactive: outcome [1] inactive [at 9.27 µM] | activity change, negative = cytotoxicity [2] -1.83% [at 11.6 µM] | activity change, negative = cytotoxicity [3] 5.32% [at 11.6 µM] | activity change, negative = cytotoxicity [4] 3.63% [at 11.6 µM] | activity change, negative = cytotoxicity [5] 6.01% [at 11.6 µM] | activity change, negative = cytotoxicity [6] 4.82% [at 11.6 µM] | activity change, negative = cytotoxicity [7] 10.6% [at 11.6 µM] | activity change, negative = cytotoxicity [8] 0.0588% [at 11.6 µM] | activity change, negative = cytotoxicity [9] 16.5% [at 11.6 µM] | activity change, negative = cytotoxicity [10] 3.28% [at 11.6 µM] | activity change, negative = cytotoxicity [11] 4.06% [at 11.6 µM] | activity change, negative = cytotoxicity [12] -2.64% [at 11.6 µM]

Cc1c(C)c(NCC(=O)N(C)C2CCN(Cc3ccc(C(N)=O)cc3)CC2)c(C)c(C)c1N
inactive: outcome [1] | Potency [2] | Potency [3] | outcome [4] | Potency [5] | Potency [6] | Potency [7] | Potency [8] | Potency [9] | Potency [10] | Potency [11] | Potency [12]

O=C(O[C@H]1[C@H](Oc2ccc(O)cc2CO)O[C@H](CO)[C@@H](O)[C@@H]1O)c1ccccc1
inactive: outcome [1] inactive [at 17.4 µM] | Potency [2] | Potency [3] | outcome [4] | Potency [5] | Potency [6] | Potency [7] | Potency [8] | Potency [9] | Potency [10] | Potency [13] | Potency [11] | Potency [12]

O=C(OC(C(F)(F)F)C(F)(F)F)N1CCN(Cc2cccc(Oc3ccccc3)c2)CC1
inactive: outcome [1] | Potency [2] | Potency [3] | outcome [4] | Potency [5] | Potency [6] | Potency [7] | Potency [8] | Potency [9] | Potency [10] | Potency [11] | Potency [12]
